The source of these data is PubChem BioAssay (Tox21).

A short description of test [1]: qHTS assay for identifying genotoxic compounds that show differential cytotoxicity against isogenic chicken DT40 cell lines with known DNA damage response pathways - wild type cell line (AID 743012). Further: nearly all actives have a fitted effect of over 60% in size. Further: potency means the concentration at half of the fitted maximal effect. Put shortly:
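Wild type DT40, 300 cells/well, ~0.5 h settle at 37 C/5% CO2; compounds in DMSO added by pintool; 40 h at 37 C/5% CO2; CellTiter-Glo, 30 min RT; luminescence.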

Test [2] in a line: qHTS assay for identifying genotoxic compounds that show differential cytotoxicity against isogenic chicken DT40 cell lines with known DNA damage response pathways - Rev3 mutant cell line (AID 743014; further: nearly all actives have a fitted effect of over 55% in size; further: potency means the concentration at half of the fitted maximal effect). (In general: qHTS replaces the single test concentration by a dilution series.)
Test [3] is described as follows: qHTS assay for identifying genotoxic compounds that show differential cytotoxicity against isogenic chicken DT40 cell lines with known DNA damage response pathways - Rad54/Ku70 mutant cell line (AID 743015). Further: nearly all actives have a fitted effect of over 60% in size. Further: potency means the concentration at half of the fitted maximal effect.
Test [4] in a line: qHTS assay to identify small molecule antagonists of the androgen receptor (AR) signaling pathway - cell viability counter screen (AID 743033; further: nearly all actives have a fitted effect of over 45% in size; further: potency means the concentration at half of the fitted maximal effect).
Test [5] can be described thus: qHTS assay to identify small molecule antagonists of the androgen receptor (AR) signaling pathway using the MDA cell line - cell viability counter screen (AID 743041; further: nearly all actives have a fitted effect of over 45% in size; further: potency means the concentration at half of the fitted maximal effect). Put shortly:
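Viability counter screen run alongside the AR antagonist reporter: cells seeded 5 h before compound, R1881 added, 16 h incubation at 37C without CO2, fluorescent CellTiter-Fluor signal quantified.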

A short description of test [6]: qHTS assay to identify small molecule antagonists of the thyroid receptor (TR) signaling pathway - cell viability counter screen (AID 743064). Further: nearly all actives have a fitted effect of over 50% in size. Further: potency means the concentration at half of the fitted maximal effect. Put shortly:
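GH3.TRE-Luc rat pituitary cells dosed after 4 hr plating, co-stimulated with T3 at 1 nM final, incubated 23.5 h at 37 C. Viability measured in the same wells by CellTiter-Fluor fluorescence after 30 min further at 37 C.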

Test [7] in a line: qHTS assay to identify small molecule antagonists of the thyroid receptor (TR) signaling pathway (AID 743065). Further: nearly all actives have a fitted effect of over 55% in size. Further: potency means the concentration at half of the fitted maximal effect. The method, boiled down:
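GH3.TRE-Luc rat pituitary cells carrying two TR response elements driving luciferase were plated for 4 h, given compound plus 1 nM T3 (final), and incubated 23.5 h at 37 C. ONE-Glo luminescence measured reporter inhibition; CellTiter-Fluor fluorescence tracked cytotoxicity.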

A short description of test [8]: qHTS assay to identify small molecule antagonists of the estrogen receptor alpha (ER-alpha) signaling pathway - cell viability counter screen (AID 743074; calls by dose curve;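 further: HEK293 cells carrying ER-alpha-UAS-bla reporter stimulated with 17beta-estradiol; nearly all actives have a fitted effect of over 45% in size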; further: potency means the concentration at half of the fitted maximal effect).
Test [9] can be described thus: qHTS assay to identify small molecule antagonists of the estrogen receptor alpha (ER-alpha) signaling pathway using the BG1 cell line - cell viability counter screen (AID 743081).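 Further: compound given together with 17beta-estradiol as the ER stimulus; nearly all actives have a fitted effect of over 45% in size.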 Further: potency means the concentration at half of the fitted maximal effect.
The target of test [10] is Aromatase (Homo sapiens) (UniProt P11511). The test can be described thus: qHTS assay to identify aromatase inhibitors (AID 743083). Further: nearly all actives have a fitted effect of over 55% in size. Further: potency means the concentration at half of the fitted maximal effect.
Chain of Aromatase (Homo sapiens) (P11511 whole entry, looked up): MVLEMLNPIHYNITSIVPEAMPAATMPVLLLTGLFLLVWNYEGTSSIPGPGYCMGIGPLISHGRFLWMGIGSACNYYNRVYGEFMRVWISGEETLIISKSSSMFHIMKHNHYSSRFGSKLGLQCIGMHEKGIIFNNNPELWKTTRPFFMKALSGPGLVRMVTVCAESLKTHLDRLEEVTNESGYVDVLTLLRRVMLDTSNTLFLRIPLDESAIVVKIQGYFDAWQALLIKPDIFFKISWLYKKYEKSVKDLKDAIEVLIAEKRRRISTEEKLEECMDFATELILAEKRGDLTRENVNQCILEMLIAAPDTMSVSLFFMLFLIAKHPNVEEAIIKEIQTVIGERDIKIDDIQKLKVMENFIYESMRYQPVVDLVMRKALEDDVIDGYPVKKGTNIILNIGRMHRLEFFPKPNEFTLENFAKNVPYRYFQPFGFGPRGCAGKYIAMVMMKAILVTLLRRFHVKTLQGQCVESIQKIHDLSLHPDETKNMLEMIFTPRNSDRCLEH
Test [11] in a line: qHTS assay to identify small molecule antagonists of the glucocorticoid receptor (GR) signaling pathway - cell viability counter screen (AID 720693). Further: nearly all actives have a fitted effect of over 55% in size.
Test [12] relates to thyroid hormone receptor (rat, GH3 cells). Briefly: qHTS assay to identify small molecule agonists of the thyroid receptor (TR) signaling pathway (AID 743066; calls by dose curve).
For test [13], the target named is Estrogen receptor (Homo sapiens) (UniProt P03372). Briefly: qHTS assay to identify small molecule antagonists of the estrogen receptor alpha (ER-alpha) signaling pathway (AID 743069; active means well fitted curve in the direction sought with a large enough effect in the signal ratio in the repeat runs, not every such curve was filed as active; inconclusive means weak or mixed curves, or effect the other way; inactive means no such curve, though single readings can be large or run the other way; the % refers to the signal ratio; further: potency means the concentration at half of the fitted maximal effect). The method, boiled down: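 Estradiol-stimulated ER-alpha-UAS-bla HEK293 cells, 18 hr compound exposure at 37C. LiveBLAzer B/G substrate, 2 hr RT, fluorescence read.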
Chain of Estrogen receptor (Homo sapiens) (P03372 whole entry, looked up): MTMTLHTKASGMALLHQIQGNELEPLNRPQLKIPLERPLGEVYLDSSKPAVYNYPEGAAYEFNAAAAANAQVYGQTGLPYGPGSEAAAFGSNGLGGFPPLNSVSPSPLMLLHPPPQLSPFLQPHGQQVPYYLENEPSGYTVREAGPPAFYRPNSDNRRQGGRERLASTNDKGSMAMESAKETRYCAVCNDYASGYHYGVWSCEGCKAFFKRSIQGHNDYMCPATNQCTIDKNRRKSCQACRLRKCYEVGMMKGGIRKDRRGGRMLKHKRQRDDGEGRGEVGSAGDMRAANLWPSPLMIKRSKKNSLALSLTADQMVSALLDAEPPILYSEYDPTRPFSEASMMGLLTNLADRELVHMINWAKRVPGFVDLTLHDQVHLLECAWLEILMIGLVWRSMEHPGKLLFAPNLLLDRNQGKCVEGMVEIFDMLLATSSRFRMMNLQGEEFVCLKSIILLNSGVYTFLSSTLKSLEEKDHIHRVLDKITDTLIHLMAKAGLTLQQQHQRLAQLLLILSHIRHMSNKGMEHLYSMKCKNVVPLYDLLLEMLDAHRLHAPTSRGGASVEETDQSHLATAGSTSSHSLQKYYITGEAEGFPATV
Test [14] has the same target. Briefly: qHTS assay to identify small molecule agonists of the estrogen receptor alpha (ER-alpha) signaling pathway (AID 743075; calls by dose curve;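 further: HEK293 GripTite cells with ER-alpha and UAS-driven beta-lactamase reporter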).
Test [15] shares this target. The test can be described thus: qHTS assay to identify small molecule agonists of the estrogen receptor alpha (ER-alpha) signaling pathway using the BG1 cell line (AID 743079). Further: nearly all actives have a fitted effect of over 20% in size. Further: potency means the concentration at half of the fitted maximal effect.
The nature of test [16]: qHTS assay to identify small molecule antagonists of the estrogen receptor alpha (ER-alpha) signaling pathway using the BG1 cell line (AID 743080; calls by dose curve;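 further: BG1 cells stimulated with 17beta-estradiol alongside compound; nearly all actives have a fitted effect of over 25% in size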; further: potency means the concentration at half of the fitted maximal effect). Put shortly:
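BG1Luc4E2, endogenous ER-alpha, 4xERE-luc; 5 d charcoal-stripped FBS, phenol red free; 24 h plating; cpd + 17beta-estradiol 21.5 h, 37 C/5% CO2; CellTiter-Fluor viability 30 min, then ONE-Glo luciferase 30 min RT.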

For test [17], the target named is Androgen receptor (Homo sapiens) (UniProt P10275). Briefly: qHTS assay to identify small molecule agonists of the androgen receptor (AR) signaling pathway using the MDA cell line (AID 743040; further: nearly all actives have a fitted effect of over 20% in size). Put shortly:
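Luminescence from ONE-Glo, read after 30 min at room temperature, reflects MMTV-driven luciferase in MDA-kb2 cells (AR- and GR-responsive). Treatment lasted 16 h at 37C, 0% CO2.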

Test [18] shares this target. Briefly: qHTS assay to identify small molecule antagonists of the androgen receptor (AR) signaling pathway using the MDA cell line (AID 743042; further: nearly all actives have a fitted effect of over 55% in size; further: potency means the concentration at half of the fitted maximal effect). Put shortly:
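MDA-kb2 cells (human breast carcinoma, stably carrying an MMTV-luciferase reporter responsive to AR and GR) were plated at 3,000 cells/well and preincubated 5 hr at 37C, then given compound plus R1881 agonist for 16 h. ONE-Glo luminescence was read.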

Molecules are shown by their SMILES. Values joined by “and” are separate entries in the source; they are usually repeats but may differ in a detail not shown here. Equal entries are not always repeated. The source holds several records for some structures; these can differ, active in one and inactive in another. Active and inactive are the calls of the source. Unless noted, the call rests on the fitted dose curve; in most records, active means well fitted curve in the direction sought with a large enough effect in the repeat runs; inconclusive means weak or mixed curves; inactive means no such curve, though single readings can be large; an effect the other way counts as inactive or inconclusive.

Chain of Androgen receptor (Homo sapiens) (P10275 whole entry, looked up): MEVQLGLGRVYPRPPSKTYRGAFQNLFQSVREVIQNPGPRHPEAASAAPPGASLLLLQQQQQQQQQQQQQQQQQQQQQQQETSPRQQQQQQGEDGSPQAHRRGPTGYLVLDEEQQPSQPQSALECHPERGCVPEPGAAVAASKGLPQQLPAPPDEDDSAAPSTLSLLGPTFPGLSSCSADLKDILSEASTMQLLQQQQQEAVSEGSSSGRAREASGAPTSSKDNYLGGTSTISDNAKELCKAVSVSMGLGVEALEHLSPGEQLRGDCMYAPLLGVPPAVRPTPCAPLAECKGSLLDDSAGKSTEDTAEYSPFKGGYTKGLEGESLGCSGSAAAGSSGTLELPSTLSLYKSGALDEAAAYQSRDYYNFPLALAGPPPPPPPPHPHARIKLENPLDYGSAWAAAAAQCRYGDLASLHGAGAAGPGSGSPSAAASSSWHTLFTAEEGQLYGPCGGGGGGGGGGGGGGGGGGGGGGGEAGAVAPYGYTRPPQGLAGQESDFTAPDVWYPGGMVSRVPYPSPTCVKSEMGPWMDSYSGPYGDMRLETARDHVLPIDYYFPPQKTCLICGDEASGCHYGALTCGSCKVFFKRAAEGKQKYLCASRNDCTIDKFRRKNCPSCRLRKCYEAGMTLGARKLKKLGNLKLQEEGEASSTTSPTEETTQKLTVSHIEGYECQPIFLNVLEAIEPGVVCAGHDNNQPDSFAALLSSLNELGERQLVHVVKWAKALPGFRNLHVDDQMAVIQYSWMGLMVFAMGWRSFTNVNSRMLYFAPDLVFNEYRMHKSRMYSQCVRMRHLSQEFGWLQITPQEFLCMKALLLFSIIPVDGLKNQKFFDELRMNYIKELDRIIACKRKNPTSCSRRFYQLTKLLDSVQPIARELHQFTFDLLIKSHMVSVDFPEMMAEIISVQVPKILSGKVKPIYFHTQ

On to `COc1cccc2c1C(=O)c1c(O)c3c(c(O)c1C2=O)C[C@@](O)(C(C)=O)C[C@@H]3O[C@H]1C[C@H](N)[C@H](O)[C@H](C)O1`, for which the Potency in [1] is 23.7 nM (active) and 21.8 nM (active); in test [2], 37.6 nM (active) and 12.3 nM (active); in [3], 10.6 nM (active) and 2.4 nM (active); in test [4] it was 22 µM (active); in test [5], 54.8 µM (active); in test [6], 1.06 µM (active) and 218 nM (active). Besides, the Potency in test [7] is 596 nM (active) and 154 nM (active); in [9] it was 21.1 µM (active) and 27.5 µM (active); in test [10] it was 3.76 µM (active) and 615 nM (active). In addition, the Potency result in test [8] was “inactive”.
Consider `C=Cc1ccccc1C=C`, for which the Potency result in test [11], in test [4], in [5], in [6], in [13] and in test [14] was “inactive” each time. In addition, the Potency result in test [15], in [16], in test [9] and in [10] was “inactive” in each case. The call in test [12] was inactive.
Regarding `CCCCCCCCCCCCCC[N+](C)(C)Cc1ccccc1`, the Potency is 473 nM (active) and 621 nM (active) in [1]; 750 nM (active) and 493 nM (active) in [2]; 750 nM (active) and 493 nM (active) in test [3]; 23.9 µM (active) and 7.03 µM (active) in [4]; 49.3 µM (active) in test [5]; 11.9 µM (active) and 13.9 µM (active) in test [6]. Further, the Potency in [8] is 21.3 µM (active) and 22.2 µM (active); in [16], 26.6 µM (active); in test [10], 29.8 µM (active) and 13.9 µM (active). The result in [12] was inactive. Also, the Potency entry in test [14] and in [9] was “inactive” throughout.
As for `CCO[C@@H]1O[C@H](C(COCc2ccccc2)OCc2ccccc2)[C@H](OCc2ccccc2)[C@H]1O` (stereo partly specified), the Potency result in [11], in [4], in [5], in test [6], in [8] and in test [9] was “inactive” in each case. Further, the Potency entry in test [10] was “inactive”. In addition, in test [3], the Potency is 14.3 µM (active).
For `O=C(O)c1ccc2cc(C(=O)O)ccc2c1`, the Potency entry in test [1], in test [2], in test [3], in [4], in test [5] and in [6] was “inactive” in each case. For the same molecule, the Potency result in test [7], in test [13], in test [8], in test [14], in test [15] and in test [16] was “inactive” throughout. Also, the Potency entry in test [9] and in [10] was “inactive” in each case. Also, in [12], the molecule was classed as inactive.
With `CCCCN(CCCC)CC(O)c1cc(Cl)cc2c1-c1ccc(Cl)cc1/C2=C/c1ccc(Cl)cc1` (stereo unspecified), the Potency entry in test [11], in test [4], in test [13], in test [14], in test [16] and in [9] was “inactive” each time. Also, the Potency result in test [10] was “inactive”. Moreover, the Potency in test [7] is 29.8 µM (active); in test [15] it was 23.7 µM (active).
Turning to `C=CC(C)(CCC=C(C)C)OC=O` (stereo unspecified), the Potency result in test [1], in test [4], in test [5], in test [6], in test [7] and in [13] was “inactive” each time. The Potency entry in test [8], in test [14], in [15], in test [16], in test [9] and in test [10] was “inactive” each time. Besides, the Potency was 24.3 µM (active) in test [2] and 54.5 µM (active) in test [3]. The molecule was called inactive in [12].
Take `CC[N+](CC)(CC)CCOc1ccc(/C=C/c2ccccc2)cc1`: the Potency in test [1] was 944 nM (active) and 750 nM (active); in test [2], 750 nM (active) and 668 nM (active); in test [3], 944 nM (active) and 750 nM (active); in test [5] it was 29.8 µM (active); in test [7], 29.8 µM (active); in test [13], 5.35 µM [inconclusive] (active). In addition, the Potency in test [16] and in [10] was 29.8 µM (active) in each case. Also, the Potency result in test [4], in [6], in test [8], in test [14] and in [9] was “inactive” in each case. The call in test [12] was inactive.
`[Cl][Pt-2]([Cl])([Cl])[Cl]`: the Potency result in [11], in test [3], in test [4], in test [5], in test [13] and in [8] was “inactive” each time. Also, the Potency entry in test [14], in test [15], in test [16], in test [9] and in test [10] was “inactive” each time. In addition, in [12], the result was inactive.
With `CC(=O)Oc1cc2c(s1)CCN(C(C(=O)C1CC1)c1ccccc1F)C2` (stereo unspecified), the Potency result in test [1], in test [2], in [3], in test [4], in [5] and in test [6] was “inactive” throughout. Besides, the Potency entry in test [13], in test [14], in [15], in test [16], in test [9] and in [10] was “inactive” in each case. The outcome in test [12] was inactive.
As to `CC(CCc1ccccc1)NCC(O)c1ccc(O)c(C(N)=O)c1` (stereo unspecified), the Potency entry in test [1], in [2], in test [3], in test [4], in test [5] and in [7] was “inactive” each time. The Potency result in [13], in [8], in test [14], in test [15], in test [16] and in [10] was “inactive” in each case. In addition, the Potency in [6] was 30.6 µM (active). Besides, the outcome in [12] was inactive.
Take `S=c1nccc[nH]1`: the Potency entry in test [11], in [5], in test [6], in [7], in test [13] and in test [8] was “inactive” throughout. Further, the Potency result in [16], in test [9] and in [10] was “inactive” each time. In [12], the call was inactive. Moreover, the Potency in test [15] was 30.7 µM (active).
With `Cc1c2ccccc2c(C)c2c1ccc1ccccc12`, the Potency in test [1] is 30.3 µM (active) and 3.06 µM (active); in test [2], 15.2 µM (active) and 2.73 µM (active); in test [3], 21.5 µM (active) and 4.33 µM (active); in test [4], 48.5 µM (active) and 24.5 µM (active); in test [5] it was 61.1 µM (active); in test [18] it was “inactive and 30.6 µM (active)”. The Potency in [6] is 27 µM (active) and 13.7 µM (active); in [15], 30.3 µM (active); in [16], 67.9 nM (active) and 486 nM (active); in test [10], “inactive and 27.3 µM (active)”. For the same molecule, the molecule was classed as inactive in test [17]. In addition, the Potency entry in test [9] is “inactive”.
Turning to `CC[C@H](C)COC(=O)/C=C/c1ccc(N=Cc2ccc(OC)cc2)cc1`, the Potency entry in test [11], in [5], in test [14] and in [9] was “inactive” in each case. In addition, the Potency in test [2] was 61 µM (active); in test [15], 2.73 µM (active). In addition, in [12], the call was inactive.
Take `CC(C)(C)c1ccc(C(O)CCCN2CCC(C(O)(c3ccccc3)c3ccccc3)CC2)cc1` (stereo unspecified): the Potency in test [1] was 4.22 µM (active) and 3.76 µM (active); in test [2], “inactive and 9.44 µM (active)”; in test [3], 9.44 µM (active); in [6], “inactive and 5.96 µM (active)”; in test [10], “inactive and 29.8 µM (active)”. The Potency entry in test [4], in [5], in test [13], in test [8], in test [14] and in test [15] was “inactive” in each case. The Potency result in test [16] and in test [9] was “inactive” in each case. The result in test [12] was inactive.
In the case of `Cc1ccc(N/N=c2\c(=O)cc/c(=N\Nc3ccc(S(=O)(=O)O)cc3)c2=O)c(C)c1`, the Potency entry in test [1], in [2], in test [3], in test [4], in test [13] and in test [8] was “inactive” each time. The Potency entry in test [14], in test [15], in test [16] and in test [10] was “inactive” in each case. Moreover, the Potency in test [5] was 27.3 µM (active); in test [6], 61.1 µM (active); in [9], 54.5 µM (active). Besides, the molecule was called inactive in [12].
For the molecule `Cc1cccc(C(=O)O)c1O`, the Potency entry in test [1], in [2], in test [3], in test [4], in test [5] and in test [6] was “inactive” throughout. The Potency entry in test [7], in test [13], in [8], in test [14], in [15] and in [16] was “inactive” in each case. In addition, the Potency entry in test [9] and in test [10] was “inactive” in each case. In [12], the molecule was classed as inactive.
